{"source": "PubChem BioAssay (NCI)", "key": {"[1]": {"experiment": "NCI Yeast Anticancer Drug Screen. Data for the rad52 strain (AID 147);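 further: 0% = growth of vehicle-treated control cultures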", "settings": "S. cerevisiae rad52 mutant growth inhibition, stronger effect = higher value", "outline": "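Growth of repair-deficient yeast cells was compared between compound-treated and vehicle-treated cultures to give percent inhibition.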"}, "[2]": {"experiment": "NCI Yeast Anticancer Drug Screen. Data for the wt1 strain (AID 149);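 further: 0% = growth of vehicle-treated wt1 cultures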", "settings": "S. cerevisiae wt1 strain (SPY 50644) growth inhibition, stronger effect = higher value", "outline": "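Yeast wt1 strain exposed to compounds; growth inhibition measured relative to vehicle-treated controls.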"}, "[3]": {"experiment": "NCI Yeast Anticancer Drug Screen. Data for the rad50EPP+ strain (AID 151);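 further: 0% = growth of vehicle-treated control cultures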", "settings": "S. cerevisiae rad50 mutant strain, stronger effect = higher value", "outline": "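Measured: growth inhibition of rad50EPP+ yeast. Reference: vehicle-treated controls. Screen uses strains with defined genetic alterations in DNA damage repair or cell cycle control.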"}, "[4]": {"experiment": "NCI Yeast Anticancer Drug Screen. Data for the mgt1 strain (AID 153)", "settings": "S. cerevisiae mgt1 mutant growth inhibition, stronger effect = higher value", "outline": "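Compounds were applied to mgt1 mutant yeast, and growth was then compared against vehicle-treated control cultures to give percent inhibition.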"}, "[5]": {"experiment": "NCI Yeast Anticancer Drug Screen. Data for the rad50 strain (AID 155);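 further: 0% = growth of vehicle-only cultures of the same strain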", "settings": "S. cerevisiae rad50 strain growth inhibition, stronger effect = higher value", "outline": "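Yeast carrying a defined DNA repair defect were exposed to test compounds, and growth was compared with vehicle-treated controls to give percent inhibition.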"}, "[6]": {"experiment": "NCI Yeast Anticancer Drug Screen. Data for the mec2-1 strain (AID 157)", "settings": "S. cerevisiae mec2-1 strain, stronger effect = higher value", "outline": "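Compounds were applied to mec2-1 yeast cells. Their growth was then compared with that of vehicle-treated cultures to give growth inhibition.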"}, "[7]": {"experiment": "NCI Yeast Anticancer Drug Screen. Data for the rad14 strain (AID 159);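 further: 0% = growth of vehicle-treated control cultures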", "settings": "S. cerevisiae rad14 strain growth inhibition, stronger effect = higher value", "outline": "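Yeast cells carrying a defined DNA-repair defect were exposed to compounds, and growth inhibition was calculated relative to vehicle-treated control cultures.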"}, "[8]": {"experiment": "NCI Yeast Anticancer Drug Screen. Data for the CLN2oe strain (AID 163);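 further: 0% = growth of vehicle-only control cultures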", "settings": "S. cerevisiae CLN2oe strain, stronger effect = higher value", "outline": "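Cells of an engineered yeast line with disturbed cell-cycle regulation are treated with compound. Inhibition of growth is then calculated relative to the vehicle-treated reference.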"}, "[9]": {"experiment": "NCI Yeast Anticancer Drug Screen. Data for the cln2 rad14 strain (AID 165);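 further: 0% = growth equal to vehicle treated cultures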", "settings": "S. cerevisiae cln2 rad14 strain, stronger effect = higher value", "outline": "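Strain: cln2 rad14 yeast, altered in cell cycle control and DNA damage repair. Read-out: growth inhibition vs vehicle.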"}, "[10]": {"experiment": "NCI Yeast Anticancer Drug Screen. Data for the bub3 strain (AID 167)", "settings": "S. cerevisiae bub3 mutant strain, stronger effect = higher value", "outline": "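Compounds were applied to a genetically altered yeast strain carrying a cell-cycle control defect. Growth inhibition was scored against vehicle-treated controls.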"}, "[11]": {"experiment": "NCI Yeast Anticancer Drug Screen. Data for the wt2 strain (AID 169);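 further: 0% = growth of vehicle-treated yeast cultures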", "settings": "S. cerevisiae wt2 strain growth inhibition, stronger effect = higher value", "outline": "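Growth of compound-treated yeast is measured and expressed as inhibition relative to vehicle-only controls.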"}, "[12]": {"experiment": "NCI Yeast Anticancer Drug Screen. Data for the mlh1 strain (AID 171);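 further: 0% = growth of vehicle-treated control cultures of the same strain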", "settings": "S. cerevisiae mlh1 strain growth inhibition, stronger effect = higher value", "outline": "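Test agents were incubated with yeast bearing a defined DNA damage repair or cell cycle control alteration; values are growth inhibition normalised to vehicle-treated cultures.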"}, "[13]": {"experiment": "NCI Yeast Anticancer Drug Screen. Data for the sgs1 strain (AID 173);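 further: 0% = growth of vehicle-only control cultures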", "settings": "S. cerevisiae sgs1 mutant, stronger effect = higher value", "outline": "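Strain with an altered DNA repair or cell cycle pathway exposed to compound. Growth then measured. Value = inhibition versus vehicle control.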"}, "[14]": {"experiment": "NCI Yeast Anticancer Drug Screen. Data for the mlh1 rad18 strain (AID 175)", "settings": "S. cerevisiae mlh1 rad18 strain growth inhibition, stronger effect = higher value", "outline": "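A repair-deficient yeast strain is exposed to test compound, and growth is scored relative to vehicle-treated controls.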"}, "[15]": {"experiment": "NCI Yeast Anticancer Drug Screen. Data for the rad18 strain (AID 177)", "settings": "S. cerevisiae rad18 mutant growth inhibition, stronger effect = higher value", "outline": "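DNA-repair-defective yeast; compound treatment; growth inhibition scored against vehicle.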"}, "[16]": {"settings": "at 5.0 µM (retest, dose inferred, filed as 0.5)"}, "[17]": {"settings": "at 50.0 µM (retest, dose inferred, filed as 5.0)"}}, "note": "Values joined by “and” are separate entries in the source; they are usually repeats but may differ in a detail not shown here. Equal values may be shown once. About 79,000 compounds went through this panel and 15% of them were active in at least one assay; those are over-represented in the sample as a whole. More than one record can exist for a structure, and the calls need not agree. Active and inactive are the calls of the source. No stated cut-off is given here; in the data, active means growth inhibition above about 70%; inactive means the rest.", "data": [{"smiles": "COc1ccc(/C=C/C(=O)c2ccccc2)cc1OC", "values": [{"measurement": "growth inhibition", "setting": "[1]; at 1.2 µM", "value": "-42% (inactive)"}, {"measurement": "growth inhibition", "setting": "[1]; at 3.7 µM", "value": "-42% (inactive)"}, {"measurement": "growth inhibition", "setting": "[1]; at 11.0 µM", "value": "-30% (inactive)"}, {"measurement": "growth inhibition", "setting": "[1]; at 33.0 µM", "value": "19% (inactive)"}, {"measurement": "growth inhibition", "setting": "[1]; at 100.0 µM", "value": "95% (active)"}, {"measurement": "growth inhibition", "setting": "[2]; at 1.2 µM", "value": "-2% (inactive)"}, {"measurement": "growth inhibition", "setting": "[2]; at 3.7 µM", "value": "-15% (inactive)"}, {"measurement": "growth inhibition", "setting": "[2]; at 11.0 µM", "value": "-2% (inactive)"}, {"measurement": "growth inhibition", "setting": "[2]; at 33.0 µM", "value": "28% (inactive)"}, {"measurement": "growth inhibition", "setting": "[2]; at 100.0 µM", "value": "92% (active)"}, {"measurement": "growth inhibition", "setting": "[3]; at 1.2 µM", "value": "16% (inactive)"}, {"measurement": "growth inhibition", "setting": "[3]; at 3.7 µM", "value": "11% (inactive)"}, {"measurement": "growth inhibition", "setting": "[3]; at 11.0 µM", "value": "28% (inactive)"}, {"measurement": "growth inhibition", "setting": "[3]; at 33.0 µM", "value": "27% (inactive)"}, {"measurement": "growth inhibition", "setting": "[3]; at 100.0 µM", "value": "75% (active)"}, {"measurement": "growth inhibition", "setting": "[4]; at 1.2 µM", "value": "-3% (inactive)"}, {"measurement": "growth inhibition", "setting": "[4]; at 3.7 µM", "value": "-30% (inactive)"}, {"measurement": "growth inhibition", "setting": "[4]; at 11.0 µM", "value": "-24% (inactive)"}, {"measurement": "growth inhibition", "setting": "[4]; at 33.0 µM", "value": "55% (inactive)"}, {"measurement": "growth inhibition", "setting": "[4]; at 100.0 µM", "value": "96% (active)"}, {"measurement": "growth inhibition", "setting": "[5]; at 1.2 µM", "value": "12% (inactive)"}, {"measurement": "growth inhibition", "setting": "[5]; at 3.7 µM", "value": "1% (inactive)"}, {"measurement": "growth inhibition", "setting": "[5]; [16]", "value": "22% (inactive)"}, {"measurement": "growth inhibition", "setting": "[5]; at 11.0 µM", "value": "-5% (inactive)"}, {"measurement": "growth inhibition", "setting": "[5]; at 33.0 µM", "value": "44% (inactive)"}, {"measurement": "growth inhibition", "setting": "[5]; [17]", "value": "48% (inactive)"}, {"measurement": "growth inhibition", "setting": "[5]; at 50.0 µM", "value": "6.55% (inactive) and 84.3% (active)"}, {"measurement": "growth inhibition", "setting": "[5]; at 100.0 µM", "value": "96% (active)"}, {"measurement": "growth inhibition", "setting": "[6]; at 1.2 µM", "value": "-6% (inactive)"}, {"measurement": "growth inhibition", "setting": "[6]; at 3.7 µM", "value": "-12% (inactive)"}, {"measurement": "growth inhibition", "setting": "[6]; [16]", "value": "-16% (inactive)"}, {"measurement": "growth inhibition", "setting": "[6]; at 11.0 µM", "value": "-2% (inactive)"}, {"measurement": "growth inhibition", "setting": "[6]; at 33.0 µM", "value": "47% (inactive)"}, {"measurement": "growth inhibition", "setting": "[6]; [17]", "value": "59% (inactive)"}, {"measurement": "growth inhibition", "setting": "[6]; at 50.0 µM", "value": "54% (inactive) and 84% (active)"}, {"measurement": "growth inhibition", "setting": "[6]; at 100.0 µM", "value": "95% (active)"}, {"measurement": "growth inhibition", "setting": "[7]; at 1.2 µM", "value": "3% (inactive)"}, {"measurement": "growth inhibition", "setting": "[7]; at 3.7 µM", "value": "5% (inactive)"}, {"measurement": "growth inhibition", "setting": "[7]; at 11.0 µM", "value": "14% (inactive)"}, {"measurement": "growth inhibition", "setting": "[7]; at 33.0 µM", "value": "46% (inactive)"}, {"measurement": "growth inhibition", "setting": "[7]; at 100.0 µM", "value": "92% (active)"}, {"measurement": "growth inhibition", "setting": "[8]; at 1.2 µM", "value": "12% (inactive)"}, {"measurement": "growth inhibition", "setting": "[8]; at 3.7 µM", "value": "3% (inactive)"}, {"measurement": "growth inhibition", "setting": "[8]; at 11.0 µM", "value": "19% (inactive)"}, {"measurement": "growth inhibition", "setting": "[8]; at 33.0 µM", "value": "37% (inactive)"}, {"measurement": "growth inhibition", "setting": "[8]; at 100.0 µM", "value": "97% (active)"}, {"measurement": "growth inhibition", "setting": "[9]; [16]", "value": "30% (inactive)"}, {"measurement": "growth inhibition", "setting": "[9]; [17]", "value": "34% (inactive)"}, {"measurement": "growth inhibition", "setting": "[9]; at 50.0 µM", "value": "-16.2% (inactive) and 58.3% (inactive)"}, {"measurement": "growth inhibition", "setting": "[10]; at 1.2 µM", "value": "4% (inactive)"}, {"measurement": "growth inhibition", "setting": "[10]; at 3.7 µM", "value": "14% (inactive)"}, {"measurement": "growth inhibition", "setting": "[10]; [16]", "value": "16% (inactive)"}, {"measurement": "growth inhibition", "setting": "[10]; at 11.0 µM", "value": "-36% (inactive)"}, {"measurement": "growth inhibition", "setting": "[10]; at 33.0 µM", "value": "62% (inactive)"}, {"measurement": "growth inhibition", "setting": "[10]; [17]", "value": "88% (active)"}, {"measurement": "growth inhibition", "setting": "[10]; at 50.0 µM", "value": "67.5% (inactive) and 83.8% (active)"}, {"measurement": "growth inhibition", "setting": "[10]; at 100.0 µM", "value": "95% (active)"}, {"measurement": "growth inhibition", "setting": "[11]; at 1.2 µM", "value": "-30% (inactive)"}, {"measurement": "growth inhibition", "setting": "[11]; at 3.7 µM", "value": "-33% (inactive)"}, {"measurement": "growth inhibition", "setting": "[11]; at 11.0 µM", "value": "-34% (inactive)"}, {"measurement": "growth inhibition", "setting": "[11]; at 33.0 µM", "value": "38% (inactive)"}, {"measurement": "growth inhibition", "setting": "[11]; at 100.0 µM", "value": "95% (active)"}, {"measurement": "growth inhibition", "setting": "[12]; at 1.2 µM", "value": "20% (inactive)"}, {"measurement": "growth inhibition", "setting": "[12]; at 3.7 µM", "value": "19% (inactive)"}, {"measurement": "growth inhibition", "setting": "[12]; at 11.0 µM", "value": "17% (inactive)"}, {"measurement": "growth inhibition", "setting": "[12]; at 33.0 µM", "value": "67% (inactive)"}, {"measurement": "growth inhibition", "setting": "[12]; at 100.0 µM", "value": "95% (active)"}, {"measurement": "growth inhibition", "setting": "[13]; at 1.2 µM", "value": "-11% (inactive)"}, {"measurement": "growth inhibition", "setting": "[13]; at 3.7 µM", "value": "-2% (inactive)"}, {"measurement": "growth inhibition", "setting": "[13]; at 11.0 µM", "value": "5% (inactive)"}, {"measurement": "growth inhibition", "setting": "[13]; at 33.0 µM", "value": "51% (inactive)"}, {"measurement": "growth inhibition", "setting": "[13]; at 100.0 µM", "value": "96% (active)"}, {"measurement": "growth inhibition", "setting": "[14]; [16]", "value": "3% (inactive)"}, {"measurement": "growth inhibition", "setting": "[14]; [17]", "value": "79% (active)"}, {"measurement": "growth inhibition", "setting": "[14]; at 50.0 µM", "value": "17.4% (inactive) and 76.2% (active)"}, {"measurement": "growth inhibition", "setting": "[15]; at 1.2 µM", "value": "-12% (inactive)"}, {"measurement": "growth inhibition", "setting": "[15]; at 3.7 µM", "value": "-20% (inactive)"}, {"measurement": "growth inhibition", "setting": "[15]; at 11.0 µM", "value": "-8% (inactive)"}, {"measurement": "growth inhibition", "setting": "[15]; at 33.0 µM", "value": "72% (active)"}, {"measurement": "growth inhibition", "setting": "[15]; at 100.0 µM", "value": "95% (active)"}]}]}
